# Reference: ChEMBL document CHEMBL3988442, “University of Dundee, Small-Polar-MMV Screening Library” (2021)
# About 950 (1.4%) of roughly 69,000 compounds showed an effect of 50% or more. The list comes from a sample in which strong results are over-represented; it also holds similar structures and randomly drawn compounds.
# Test system: Mycobacterium tuberculosis
# Test: Cornell M. t heat shock assay; note: in the data most compounds retested in dose-response had high values
# Type: functional, organism-based
# Set-up: dose or concentration left out as unconfirmed
row,SMILES,Percent Effect
1,Cl.O=C(Cn1c(-c2ccco2)cc2cccnc21)N1CCCC1,2.747%
2,Cc1ccc(OCc2nc(CNCCn3cccn3)cs2)cc1,94.11%
3,COc1nn(C)c2c1CCCN(C(=O)c1cccc3cccnc13)C2.O=C(O)C(F)(F)F,-1.629%
4,COCCNc1nc(-n2nc(C)cc2C)nc2sc3c(c12)CCCC3,40.33%
5,COCC1Cn2nnc(-c3cnn(C)c3)c2CN1Cc1ccsc1.O=C(O)C(F)(F)F (stereo not drawn),14.81%
6,Fc1ccc2[nH]c(C3CCCN3CCCn3cccn3)nc2c1 (stereo not drawn),-23.88%
7,COc1ccc(CN2CC[C@H]3O[C@@H](C(=O)NCC4CC4)CC[C@H]32)cc1.O=C(O)C(F)(F)F,-25.68%
8,CCc1cnc(CN(C)C2CCN(CCc3ccccn3)C2)o1 (stereo not drawn),105.9%
9,COCC(=O)NC(C)Cc1ccc(Br)cc1 (stereo not drawn),38.61%
10,CC(O)CN1CC(C)(C)CN(C(=O)CCc2ccccc2)CC1=O (stereo not drawn),50.7%
11,CN(C)C(=O)Cn1c(C2CC2)c(CN2CCC(O)CC2)c2cccnc21.Cl,-13.49%
12,CN1CC(=O)N(c2ccccc2)CC12CCN(C(=O)c1cccs1)C2.O=C(O)C(F)(F)F (stereo not drawn),-3.603%
13,Cn1ccc(-c2cc(C(=O)N3CCCCC3)c3ccccn23)n1,2.688%
14,Cc1cccc(CN2CC3(CCN(C4CCOC4)CC3)OCC2=O)n1.O=C(O)C(F)(F)F.O=C(O)C(F)(F)F (stereo not drawn),-30.47%
15,CCN(CC)S(=O)(=O)N1CC[C@H](c2ccccc2)[C@H]2NCCCC[C@H]21.Cl,-6.669%
16,O=C(c1cnc(-c2ccccn2)s1)N1CCCC(n2cccn2)C1 (stereo not drawn),-7.844%
17,NC[C@H]1CC[C@H](C(NC(=O)c2ccccn2)c2ccccn2)CC1 (stereo partly drawn),11.19%
18,CCc1ccc(CN2C[C@H](OCC(=O)N(C)C)[C@H]3COC[C@H]32)o1.O=C(O)C(F)(F)F,13.05%
19,O=C(O)C(F)(F)F.O=C(O)C(F)(F)F.c1cnn(Cc2nnc3n2CCCN(Cc2ccsc2)C3)c1,-42.35%
20,COC1CN(C(=O)COC(C)=O)CCC(=O)N(C)c2ccccc21 (stereo not drawn),45.97%

row,SMILES,Percent Effect
1,CCc1nc(CNCC2CCCN2c2cccnn2)cs1 (stereo not drawn),0.6291%
2,O=C(NC1CCC1)[C@H]1C[C@@H]2CN(CC3CC3)C[C@H]1O2.O=C(O)C(F)(F)F,18.28%
3,O=C(O)c1ccc2c(CN3CCOCC3)c[nH]c2c1,-11.23%
4,COc1ccc(OC)c(NC(=O)N2CCCC2c2ccco2)c1 (stereo not drawn),25.75%
5,Cc1nc2c(c(NCc3ccc(-c4ccccn4)s3)n1)CCNCC2,-21.22%
6,CC[C@H]1CN2CC[C@H]1C[C@@H]2CNCc1ccc(OC)cc1,-7.267%
7,CCc1[nH]c2c(CNC(=O)C3CNC(=O)C3)cc(C)cc2c1C (stereo not drawn),7.867%
8,COc1cc(CN2CCCC2)ccc1Oc1ncccc1C(F)(F)F,-12.36%
9,CCn1nc(C)c(-c2cncn2Cc2ccccc2CN(C)C)c1C.Cl,2.066%
10,Cc1ccccc1C(=O)N1CCC2(CCCN2CCN(C)C)CC1.O=C(O)C(F)(F)F.O=C(O)C(F)(F)F,12.9%
11,COc1ccccc1N1CCN(C(=O)Cn2nc(C)cc2C)CC1(C)C,8.115%
12,Cc1cc(Nc2cnccn2)nc(C2CCCN(CCO)C2)n1 (stereo not drawn),103.5%
13,Cc1[nH]/c(=N\C(=O)c2csc(NC3CC3)n2)sc1C,102.4%
14,Cc1ccc(-c2cc(C(=O)NCCC3=CCCCC3)[nH]n2)o1,46.03%
15,Cc1ccc(CN(CCCn2ccnc2)Cc2cnn(C)c2)s1.O=C(O)CC(O)(CC(=O)O)C(=O)O,-39.87%
16,CCn1nc(C)c2nc(C)nc(NCCCn3cccn3)c21,-3.879%
17,O=C1CCNc2ccccc2CN1Cc1ccco1,41.47%
18,O=C(O)C(F)(F)F.O=C1CCC2(CCN(Cc3ccc(F)cc3)CC2)N1Cc1ccccc1,1.967%
19,CCN(CC)c1ccc(NS(=O)(=O)c2cccnc2)cn1,61.96%
20,COc1ccccc1CC(=O)NCc1c(C)nc2cc(=O)[nH]n2c1C,71.9%

row,SMILES,Percent Effect
1,Cc1nn(CC(=O)Nc2cccc(F)c2)c(N)c1C#N,4.908%
2,CSCC(=O)Nc1nccn1Cc1ccc(Br)cc1,103.2%
3,O=c1c2cnc(N3CCOCC3)nc2ccn1Cc1ccco1,-1.985%
4,CNC(=O)c1cc(C2CCCN2)n[nH]1.Cl (stereo not drawn),10.86%
5,CC(C)CNc1nc(C(=O)/N=c2\[nH]nc(C(C)(C)C)s2)cs1,29.68%
6,O=C(c1ccco1)N1C(CN2CCOCC2)[C@]2(O)CC[C@H]1CC2 (stereo partly drawn),30.59%
7,Fc1ccccc1CC1CCN(Cc2ccccn2)CC1,54.97%
8,CCOc1ccc(C(=O)N2CCN(c3nccn3C)CC2)cc1.Cl,-17.36%
9,COCCNC(=O)Cn1c(-c2cccc(Cl)c2)nc(C)c(CCO)c1=O,68.55%
10,O=C1N(Cc2ccc(F)c(F)c2)CCCC12CCN(C1CCSCC1)C2 (stereo not drawn),39.79%
11,CCN(CC)c1nc(Nc2cccc(C(C)O)c2)nc2ccccc12 (stereo not drawn),99.47%
12,O=C(O)C(F)(F)F.c1ccc(CN2CCCn3nnc(CNc4ncccn4)c3C2)nc1,11.56%
13,Cc1nc(CN2CCc3ncnc(-c4cccnc4)c3CC2)cs1.O=C(O)C(F)(F)F.O=C(O)C(F)(F)F,-25.69%
14,Cc1cc(=O)[nH]c(-n2nc(C)c(CCC(=O)NCc3cccs3)c2C)n1,102.2%
15,CN(CCc1ccccc1)Cc1nc2c(cnn2C)c(=O)[nH]1,14.44%
16,CCc1cc(NCCN2CCNC2=O)n2nc(C)c(C)c2n1,-8.001%
17,COc1cccc(CN2CC(O)CN(S(C)(=O)=O)CC2=O)c1OC (stereo not drawn),29.18%
18,CN(C)c1ccc(CN(CCCn2ccnc2)Cc2c[nH]cn2)cc1.O=C(O)CC(O)(CC(=O)O)C(=O)O,16.53%
